Results reported in PubChem BioAssay (NCATS).
“And” between values parts separate entries of the source, which are not always exact repeats. Identical values can stand only once. Inconclusive results are not listed. The source made the active and inactive calls. Calls come from the whole dose curve; as a rule, active = well fitted curve in the direction sought with a large enough effect; inconclusive = small, poorly fitted or top-dose-only effect, or another doubt; inactive = no such curve, though single readings can be large; an effect the other way counts as inactive or inconclusive.

Columns and labels:
[1] = tested on: Zika virus NS2B-NS3 protease (unlinked complex); test: Primary screen GU Rhodamine qHTS for Zika virus inhibitors: Unlinked NS2B-NS3 protease assay (AID 1347159); note: nearly all actives have a fitted effect of over 60% in size
How it was run: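 A qHTS format was used, with compound concentrations ranging up to 114 microM. Each compound was preincubated with 25 nM NS2B-NS3 protease, and the substrate was then added at 1.5 microM. Curves were fitted with a 4-parameter Hill model.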

[2] = tested on: Zika virus NS2B-NS3 protease (linked construct); test: Primary screen NINDS Rhodamine qHTS for Zika virus inhibitors (AID 1347160); note: nearly all actives have a fitted effect of over 55% in size
How it was run: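 Kinetic fluorescence (Ex 480 nm, Em 540 nm) over 15 min with 1.5 microM Rhodamine110 peptide and 25 nM linked protease.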

[3] = target: Calcium and integrin-binding protein 1 (Homo sapiens) (UniProt Q99828); test: Primary qHTS for Identification of Calcium Integrin Binding Protein 1 (CIB1) Competitor (AID 1508620);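 note: GST tagged CIB1 binding a fluorescein labelled alphaIIb integrin peptide tracer; top concentration of the series differs between compounds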
How it was run: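 CIB1-GST (1 uM final) and compound incubated 15 min at room temperature before adding FITC-alphaIIb peptide tracer (100 nM final). Competition for binding read by fluorescence polarization (ex 480, em 540) after another 15 min at room temperature.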

[4] = Primary qHTS for inhibitors of nuclear receptor binding SET domain protein 2 (NSD2) in an isogenic RCH-ACV NSD2 p.E1099K mutant (9B) (AID 1645876); note: potency is the fitted concentration of half-maximal effect; nearly all actives have a fitted effect of over 70% in size
[5] = Primary qHTS for inhibitors of nuclear receptor binding SET domain protein 2 (NSD2) in an RCH-ACV wild type WT cells (2C) (AID 1645877); note: nearly all actives have a fitted effect of over 70% in size; note: potency is the fitted concentration of half-maximal effect
[6] = target: Glutathione peroxidase 1 (Homo sapiens) (UniProt P07203); test: Primary qHTS Assay for Inhibitors of Recombinant Selenoprotein Glutathione Peroxidase 1 (GPX1) (AID 1845191); note: nearly all actives have a fitted effect of over 65% in size
How it was run: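 10 nM GPX1 + cpd, 30 min RT; start w/ 1 mM GSH, 0.5 mM cumene hydroperoxide, 0.5 mM NADPH, 100 nM GR, 0.01% BSA; buffer 50 mM Tris-HCl pH 7.5, 2 mM EDTA, 150 mM NaCl; Fl 340/450, 0 & 15 min.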

[7] = target: Phospholipid hydroperoxide glutathione peroxidase GPX4 (Homo sapiens) (UniProt P36969); test: Primary qHTS Assay for Inhibitors of Recombinant Selenoprotein Glutathione Peroxidase 4 (GPX4) (AID 1845192); settings: outcome: dose series up to 50 µM unless noted; note: nearly all actives have a fitted effect of over 65% in size
How it was run: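 NADPH consumption, followed by fluorescence at 340/450 nm between 0 and 15 min, reports GPX4 activity via coupled glutathione reductase (100 nM). Enzyme 200 nM was pre-exposed to compound 30 min; 0.5 mM cumene hydroperoxide and 1 mM GSH served as substrates.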

[8] = target: Luciferin 4-monooxygenase (Photinus pyralis) (UniProt P08659); test: Primary firefly luciferase (FLuc) qHTS assay for identification of artifact compounds. (AID 1845220); note: nearly all actives have a fitted effect of over 60% in size
How it was run: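 Compounds sat 15 min at room temperature with 10 uM luciferin and 10 uM ATP (pH 7.6 Tris acetate). Firefly luciferase (10 nM final) was then added, and luminescence was read 5 min later. Data normalized to no-enzyme and DMSO controls were Hill-fitted.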

[9] = tested on: Nanoluciferase (engineered Oplophorus gracilirostris luciferase); test: Primary Nanoluciferase (NLuc) qHTS assay for identification of artifact compounds. (AID 1845222)
How it was run: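 Luminescence from secreted NLuc (filtered, 1:55-diluted S16 cell medium) read 5 min after Nano-Glo substrate; compounds preincubated 15 min, RT. Hill fits of inhibition normalized to DMSO and no-enzyme.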

[10] = Primary redox qHTS assay for identification of artifact compounds. (AID 1845223)
How it was run: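 Amplex Red (25 uM) and HRP (250 mU/mL) in HBSS, with compounds for 15 min, then 250 uM DTT for 30 min, room temperature, dark. Fluorescence 525/598 nm read; normalized to DMSO and 10 uM DA3003; Hill fit.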

Es-2 = test: Primary qHTS to identify gynecologic anti-cancer compounds using libraries of approved drugs and bioactive compounds (AID 1345084); settings: Gynecologic cancer cell panel viability, ATPlite luminescence, 48 h; series mostly up to 57.5 µM; note: nearly all actives have a fitted effect of over 55% in size; note: potency is the fitted concentration of half-maximal effect
How it was run: (§1)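 Five-point cytotoxicity, 48 h drug exposure at 37 C, 5% CO2, on cells seeded 16 h beforehand. ATP content read by ATPlite luminescence.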

HeLa = test: as above; settings: Gynecologic cancer cell panel viability, ATPlite luminescence, 48 h; series mostly up to 57.5 µM
How it was run: as §1

JEG-3 = test: as above; settings: Gynecologic cancer cell panel viability, ATPlite luminescence, 48 h; series mostly up to 57.5 µM
How it was run: as §1

OV90 = test: as above; settings: Gynecologic cancer cell panel viability, ATPlite luminescence, 48 h; series mostly up to 57.5 µM
How it was run: as §1

PA-1 = test: as above; settings: Gynecologic cancer cell panel viability, ATPlite luminescence, 48 h; series mostly up to 57.5 µM
How it was run: as §1

Tov-21-G = test: as above; settings: Gynecologic cancer cell panel viability, ATPlite luminescence, 48 h; series mostly up to 57.5 µM
How it was run: as §1

CASKI = test: as above; settings: Gynecologic cancer cell panel viability, ATPlite luminescence, 48 h; series mostly up to 57.5 µM
How it was run: as §1

C33A = test: as above; settings: Gynecologic cancer cell panel viability, ATPlite luminescence, 48 h; series mostly up to 57.5 µM
How it was run: as §1

Tov112D = test: as above; settings: Gynecologic cancer cell panel viability, ATPlite luminescence, 48 h; series mostly up to 57.5 µM
How it was run: as §1

Hek293T = test: as above; settings: Gynecologic cancer cell panel viability, ATPlite luminescence, 48 h, control line for the selectivity index; series mostly up to 57.5 µM
How it was run: as §1

Measured: Potency

Glutathione peroxidase 1 (Homo sapiens), sequence (P07203 whole entry, looked up): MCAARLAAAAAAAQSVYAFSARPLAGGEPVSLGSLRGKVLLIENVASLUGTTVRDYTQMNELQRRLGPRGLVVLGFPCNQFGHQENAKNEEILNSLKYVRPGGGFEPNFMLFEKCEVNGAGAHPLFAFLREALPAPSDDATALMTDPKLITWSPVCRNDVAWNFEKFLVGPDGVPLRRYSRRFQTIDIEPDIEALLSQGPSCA
Phospholipid hydroperoxide glutathione peroxidase GPX4 (Homo sapiens), sequence (P36969 whole entry, looked up): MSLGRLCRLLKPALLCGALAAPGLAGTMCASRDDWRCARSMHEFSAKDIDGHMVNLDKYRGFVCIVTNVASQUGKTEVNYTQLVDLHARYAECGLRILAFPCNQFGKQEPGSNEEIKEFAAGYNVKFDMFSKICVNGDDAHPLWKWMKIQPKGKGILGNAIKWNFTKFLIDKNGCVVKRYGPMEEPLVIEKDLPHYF
Calcium and integrin-binding protein 1 (Homo sapiens), sequence (Q99828 whole entry, looked up): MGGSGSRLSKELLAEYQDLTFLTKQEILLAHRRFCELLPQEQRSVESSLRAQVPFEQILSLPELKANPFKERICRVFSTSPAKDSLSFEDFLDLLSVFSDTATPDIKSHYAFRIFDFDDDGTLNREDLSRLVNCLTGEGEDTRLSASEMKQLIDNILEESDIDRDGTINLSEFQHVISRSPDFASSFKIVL

O=C1c2c(O[C@@H]3O[C@H](CO)[C@@H](O)[C@H](O)[C@H]3O)cc(O)cc2OC1(O)Cc1ccc(O)cc1 (stereo not given in full)
active: [4] 7.96 µM | [5] 4.47 µM
not listed: CASKI | C33A | Tov112D | Hek293T
inactive: all other assays above

COCCNCc1ccc(-c2cc3nccc(Oc4ccc(NC(=S)NC(=O)Cc5ccc(F)cc5)cc4F)c3s2)nc1
active: [4] 2.9 µM | [5] 3.25 µM and 2.35 µM | PA-1 31.6 µM
not listed: [3] | Es-2 | HeLa | OV90 | C33A | Tov112D | Hek293T
inactive: all other assays above

C=C(C)C(=O)O[C@H]1[C@H]2C(=C)C(=O)O[C@@H]2C[C@@H](C)/C=C\C(=O)[C@](C)(O)[C@@H]1OC(C)=O
active: C33A 11.2 µM | Es-2 11.2 µM | JEG-3 10 µM | PA-1 10 µM | Tov-21-G 7.94 µM
not listed: [4] | HeLa | OV90 | CASKI | Tov112D | Hek293T
inactive: all other assays above

CC1(CO)CCCC2(C)C1C(OC(=O)c1ccccc1)C=C1C(=O)OCC12O (stereo not given)
active: [4] 2.84 µM | [5] 1.79 µM | Tov-21-G 11.2 µM
inactive: [2] | [6] | [7] | [8] | [9] | CASKI | HeLa | JEG-3 | Tov112D

CNCCN(C)Cc1cn[nH]c1-c1ccc(OC2CC(OCCC3CCOCC3)C2)cc1 (stereo not given)
inactive: [3] | [6] | [7]

CCS(=O)(=O)N(Cc1cccnc1)c1cccc(-c2ccc(C#N)cc2)c1
active: [4] 16.3 µM | [5] 20.5 µM
not listed: OV90 | Tov-21-G
inactive: all other assays above

Cc1cc(CN)cc(C)c1NC(=O)c1ccc(-c2cc(Cl)ccc2Cl)o1
active: [4] 18.3 µM | [5] 9.16 µM
not listed: [1]
inactive: all other assays above
